Experimental data as given in the supplement of paper PMC10981050.
Several values for one entry are separate records, joined by “and”; a condition that tells them apart may be missing. Identical values can stand only once. Counter-ions that a name gives are not always drawn.

Key:
Experiment in all cases: cell viability relative to vehicle control; higher = less cytotoxic
Conditions in all cases: 10 µM
K562 = system: K562
How it was run: (§1)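 Screening covered the Selleck bioactive, kinase and epigenetic probe libraries, less identity-inconsistent compounds, on CRISPR-edited mutant clones and isogenic wild-type clones of four leukaemia lines. Cells, at 2000 per well in 50 µL medium, received a single 10 µM acoustically dispensed dose. After 48 h the supernatant was removed and CellTiter-Glo luminescence was read. Viability was analysed in Genedata Screener as percent of the on-plate vehicle control.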

MARIMO = system: MARIMO
How it was run: as §1

MOLM14 = system: MOLM14
How it was run: as §1

OCI-AML2 = system: OCI-AML2
How it was run: as §1

SMILES	cell viability (K562; SRSF2 genotype: SRSF2 P95H/wt)	cell viability (K562; SRSF2 genotype: SRSF2 wt/wt) [%]	cell viability (MARIMO; SRSF2 genotype: SRSF2 P95H/wt) [%]	cell viability (MARIMO; SRSF2 genotype: SRSF2 wt/wt) [%]	cell viability (MOLM14; SRSF2 genotype: SRSF2 P95H/wt) [%]	cell viability (MOLM14; SRSF2 genotype: SRSF2 wt/wt) [%]	cell viability (OCI-AML2; SRSF2 genotype: P95H/wt) [%]	cell viability (OCI-AML2; SRSF2 genotype: wt/wt) [%]
O=C(Nc1ccccc1)Nc1ccc(-c2ccc(C(=O)[C@@H]3CCC[C@H]3C(=O)O)cc2)cc1	96.9% and 97.6%	98.8	106	106	102	103	103	109
Cc1c(Nc2ncccc2C(=O)O)cccc1C(F)(F)F [Flunixin meglumin]	95.8% and 87.2%	93.9	89.8	96.2	87.4	89.4	90.4	101
CC(C)n1ncnc1-c1cn2c(n1)-c1ccc(O[C@@H](C)C(N)=O)cc1OCC2	103% and 99.5%	105	48.3	46.3	50.9	62.9	18.5	34.3
CC1(C)O[C@@H]2C[C@H]3[C@@H]4C[C@H](F)C5=CC(=O)C=C[C@]5(C)[C@@]4(F)[C@@H](O)C[C@]3(C)[C@]2(C(=O)CO)O1 [Fluocinolone acetonide (Flucort-N)]	95% and 96%	92.6	98.3	104	95.6	91.6	100	109
O=C(c1cncc(Br)c1)N1CCC(N2CCCC2)CC1	103% and 100%	98.7	106	100	101	101	104	120
C=C1C[C@@]23CC[C@H]4[C@@](C)(CCC[C@@]4(C)C(=O)O)[C@@H]2CC[C@@H]1C3 [Kaurenoic acid]	105% and 103%	107	105	101	112	103	104	106
O=C(NCC1(c2nc(-c3ccccc3)cs2)CCOCC1)c1cccc(-c2noc(C(F)(F)F)n2)c1	82.1% and 90.7%	86.5	86.5	85.5	87.9	97.8	75.7	79.3
CCN(CC)Cc1ccc2cc(COC(=O)Nc3ccc(C(=O)NO)cc3)ccc2c1 [ITF2357 (Givinostat)]	1.36% and 7.22%	1.85	4.74	9.63	0.81	0.55	1.72	3.52
COc1ccc(-c2oc3c(CC=C(C)C)c(O[C@@H]4O[C@H](CO)[C@@H](O)[C@H](O)[C@H]4O)cc(O)c3c(=O)c2O[C@@H]2O[C@@H](C)[C@H](O)[C@@H](O)[C@H]2O)cc1 [Icariin]	94.5% and 104%	98.7	98.7	110	108	104	105	112
O=S(=O)(NC1CCCCC1)c1ccc2c(c1)C(=NO)c1cc(S(=O)(=O)NC3CCCCC3)ccc1-2	80.3% and 92.9%	92.3	4.08	57.4	11.1	70.7	0.52	0.59
O=c1c2ccccc2nc(C=Cc2cccnc2)n1Cc1ccccc1	86.8% and 86.9%	79.8	74.3	90.1	78.5	82.6	78.4	75.9
C[C@@H](O[C@H]1OCCN(Cc2n[nH]c(=O)[nH]2)[C@H]1c1ccc(F)cc1)c1cc(C(F)(F)F)cc(C(F)(F)F)c1 [Aprepitant (MK-0869)]	52.7% and 46%	56.8	73	56.1	56.2	64.3	45.8	56.8
CCCCCCCCN=c1ccn(CCCCCCCCCCn2ccc(=NCCCCCCCC)cc2)cc1 [Octenidine Dihydrochloride]	0.46% and 0.39%	0.55	0.32	0.34	0.3	0.33	0.29	0.41
Nc1ncn([C@H]2C[C@H](O)[C@@H](CO)O2)c(=O)n1 [Decitabine]	77.9% and 88.9%	80.9	69.5	73.8	47.4	39.7	54.4	58.2
C=Cc1c(C)c2cc3nc(cc4[nH]c(cc5nc(cc1[nH]2)C(C)=C5CCC(=O)O)c(CCC(=O)OC)c4C)C1(C)C3=CC=C(C(=O)OC)C1C(=O)OC (configuration not stated) [Verteporfin (Visudyne)]	68.3% and 75.3%	70.6	87.7	85.2	80.2	59.8	69.7	77.9
C[C@@H]1O[C@@H](O[C@H]2[C@H](O[C@H]3CC[C@@]4(C)[C@@H](CC[C@]5(C)[C@@H]4CC=C4[C@@H]6CC(C)(C)CC[C@]6(C(=O)O[C@@H]6O[C@H](CO[C@@H]7O[C@H](CO)[C@@H](O)[C@H](O)[C@H]7O)[C@@H](O)[C@H](O)[C@H]6O)CC[C@]45C)[C@]3(C)CO)OC[C@H](O)[C@@H]2O)[C@H](O)[C@H](O[C@@H]2O[C@H](CO)[C@@H](O[C@@H]3O[C@H](CO)[C@@H](O)[C@H](O)[C@H]3O)[C@H](O)[C@H]2O)[C@H]1O [Macranthoidin B]	86.7% and 84.6%	85	83.6	94.2	86	86.6	91.4	86
CC1CCc2c(N3CCC(O)CC3)c(F)cc3c(=O)c(C(=O)O)cn1c23 (configuration not stated) [Nadifloxacin]	94% and 98.4%	92.4	102	105	107	108	114	94

SMILES	cell viability (K562; SRSF2 genotype: SRSF2 P95H/wt)	cell viability (K562; SRSF2 genotype: SRSF2 wt/wt) [%]	cell viability (MARIMO; SRSF2 genotype: SRSF2 P95H/wt) [%]	cell viability (MARIMO; SRSF2 genotype: SRSF2 wt/wt) [%]	cell viability (MOLM14; SRSF2 genotype: SRSF2 P95H/wt) [%]	cell viability (MOLM14; SRSF2 genotype: SRSF2 wt/wt) [%]	cell viability (OCI-AML2; SRSF2 genotype: P95H/wt) [%]	cell viability (OCI-AML2; SRSF2 genotype: wt/wt) [%]
Nc1nc(CC(=O)Nc2ccc(CCNC[C@H](O)c3ccccc3)cc2)cs1 [Mirabegron (YM178)]	102% and 111%	107	103	114	101	103	110	93.1
CCOC(=O)[C@H](CCc1ccccc1)N[C@@H](C)C(=O)N1CCC[C@H]1C(=O)O [Enalapril maleate (Vasotec)]	106% and 100%	106	99.6	111	112	103	94.2	97.8
COc1cc(-c2coc3cc4c(c(OC)c3c2=O)OCO4)cc(OC)c1OC [Irisflorentin]	93.9% and 96.7%	93.6	89.8	96.8	96.8	97.9	81.6	90.9
CC(C)=CCC/C(C)=C/Cc1c(O)c(CC=C(C)C)c2c(c1O)C(=O)C1=C[C@@H]3C[C@H]4C(C)(C)O[C@@](C/C=C(/C)C(=O)O)(C3=O)[C@@]14O2 [Gambogenic acid]	1.97% and 1.06%	1.12	0.46	0.68	0.23	0.27	0.27	0.82
CC1(C)S[C@@H]2[C@H](NC(=O)[C@H](C(=O)O)c3ccsc3)C(=O)N2[C@H]1C(=O)O [Ticarcillin sodium]	95.6% and 98.8%	104	101	95.7	96.3	101	98.2	89.6
CC(C)C[C@H](NC(=O)[C@H]1O[C@@H]1C(=O)O)C(=O)NCCCCN=C(N)N	106% and 111%	114	99.6	104	101	104	108	115
C1=N/C2=N/c3ccc(OCCN4CCCC4)c(c3)COC/C=C/COCc3cccc(c3)C(=C1)N2 [Pacritinib (SB1518)]	3.78% and 2.31%	4.47	0.41	0.42	0.21	0.25	0.2	0.32
CO[C@@]1(NC(=O)CSC[C@@H](N)C(=O)O)C(=O)N2C(C(=O)O)=C(CSc3nnnn3C)CS[C@@H]21 [Cefminox Sodium]	103%	99	105	109	96	106	99.4	98
O=C(O)CSCC(=O)NC1CCSC1=O (configuration not stated) [Erdosteine]	101% and 96.3%	97.8	101	102	97.8	98	89.9	96.9
COc1ccc([C@@H]2CC(=O)c3c(O)cc(O[C@@H]4O[C@H](CO)[C@@H](O)[C@H](O)[C@H]4O[C@@H]4O[C@@H](C)[C@H](O)[C@@H](O)[C@H]4O)cc3O2)cc1 [Poncirin]	99.7% and 97.1%	99.2	97.8	104	102	94.7	95.1	96
CN1CC[C@@H](NC(=O)Nc2ccc(C#N)cc2)C[C@@H]1c1nc2ccccc2[nH]1	98.5% and 104%	107	104	109	98.8	100	98.1	112
O=c1c(-c2ccc(O)cc2)coc2c([C@@H]3O[C@H](CO)[C@@H](O)[C@H](O)[C@H]3O)c(O)ccc12 [Puerarin (Kakonein)]	109% and 101%	97.2	98.6	101	102	102	96.4	102
CC(C)c1onc(-c2c(Cl)cccc2Cl)c1COc1ccc(/C=C/c2cccc(C(=O)O)c2)c(Cl)c1	95.1% and 94.7%	99.7	94.5	98.6	95.5	97.3	69.3	82
COc1cc2ncnc(Nc3ccc(F)c(Cl)c3)c2cc1O	92.5% and 95.6%	102	102	101	81.9	101	90.2	94
Cc1c(Cc2ccc3ccccc3n2)c2cc(F)ccc2n1CC(=O)O	102% and 99.7%	98.8	97.5	108	98.5	103	90.4	107
COC(=O)CC[C@H](NC(=O)[C@H](CC(=O)OC)NC(=O)OCc1ccccc1)C(=O)N[C@H](C(=O)N[C@@H](CC(=O)OC)C(=O)CF)C(C)C	101% and 95.3%	93.7	99.4	104	100	97.3	98.4	103
COc1ccc(C(=O)C2CCN(CC(=O)N(Cc3nc4c(c(=O)[nH]3)COCC4)CC3CC3)CC2)cc1	110% and 104%	102	108	110	109	102	98.8	109
